High-throughput results deposited in PubChem BioAssay by ICCB-Longwood Screening Facility, Harvard Medical School.
Only a selection was taken, and hits are over-represented in it overall.
Sa growth 42C: inhibitors of Staphylococcus aureus growth at 42 °C; S. aureus RN4220 growth, OD600, 20 h; hits give low values; relative growth, % (no concentration beside the values); 170,000 tested, 0.53% active;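 active means relative growth at most 50% at the other temperature and 20+ points below 30 °C, or under 10% at both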
S aureus helic: S. aureus DNA helicase inhibition; AID 485395; purified S. aureus helicase, fluorescence unwinding assay; 120,000 tested, 0.05% active; inhibition, % (no concentration beside the values); in the data active means inhibition above about 25%, passing the limit was not always enough;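 further: 0% = mean of negative control wells and 100% = mean of positive control wells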
Active calls of the source: *.

`Cc1ccc2c(c1)C1CN(C)CCC1N2C(=O)Cc1cccs1` (stereo unspecified) gave Sa growth 42C 132 and S aureus helic 17.
Screening OC(c1cccs1)(c1cccs1)C1CN2CCC1CC2 (stereo unspecified) returned Sa growth 42C 103 and S aureus helic -16.
`CCOC(=O)C1=C(N)Oc2c(c(=O)[nH]c3ccccc23)C12C(=O)Nc1ccccc12` (stereo unspecified) gave Sa growth 42C 100 and S aureus helic 6.
C=CCNC(=O)c1c(N)n(Cc2ccccc2)c2nc3ccccc3nc12 was read as Sa growth 42C 80 and S aureus helic 9.
Cn1c(=O)c2ncnnc2n(C)c1=O was read as Sa growth 42C 5.9* and S aureus helic 7.
`CN(C)C(=S)SSC(=S)N(C)C` gave Sa growth 42C -0.7*.
Screening CCOP(=S)(OCC)C1(C#N)CC1 returned Sa growth 42C 90 and S aureus helic 5.
For CCCCCCCCCCCCCCCC[N+](C)(C)C the results were Sa growth 42C -0.5*.
CN(C)[C@@H]1C(=O)C(C(N)=O)=C(O)[C@@]2(O)C(=O)C3=C(O)c4c(O)cccc4[C@@](C)(O)[C@H]3C[C@@H]12 was read as Sa growth 42C -0.1*.
`NS(=O)(=O)c1ccc(N=NN2CCCCCC2)cc1` gave Sa growth 42C 95 and S aureus helic 0.
`Cc1cc(OCC(=O)N(C)C)c2c3c(c(=O)oc2c1)CCCC3` gave Sa growth 42C 105 and S aureus helic 6.
Screening CC12CCC3C(CC=C4CC(O)CCC43C)C1C/C(=C\c1ccc(C(F)(F)F)cc1)C2=O (stereo unspecified) returned Sa growth 42C 91 and S aureus helic 3.
COc1ccc2c(c1OC)C(=O)OC2C1c2cc3c(cc2CCN1C)OCO3 (stereo unspecified) was read as Sa growth 42C 98 and S aureus helic 9.
For CN1CCc2cc3c(c4c2C1Cc1ccccc1-4)OCO3 (stereo unspecified) the results were Sa growth 42C 0.1* and S aureus helic 24.
Screening Cc1ccccc1OCCCn1cc(C(=O)C(C)(C)C)c2ccccc21 returned Sa growth 42C 93 and S aureus helic 20.
Screening CC12CCC(O)CC1CCC1C2CCC2(C)C(C(=O)O)CCC12 (stereo unspecified) returned Sa growth 42C 94 and S aureus helic 2.
For Brc1ccc2[nH]cc(CNCCN3CCOCC3)c2c1 the results were Sa growth 42C 109 and S aureus helic -9.
Screening Cc1ccc(C(O)(c2ccc(C)c(C)c2)C2CN3CCC2CC3)cc1C (stereo unspecified) returned Sa growth 42C 23* and S aureus helic -4.
Screening O=C(Cc1ccc(S(=O)(=O)N2CCCC2)s1)N1CCN(Cc2ccccc2)CC1 returned Sa growth 42C 95 and S aureus helic -13.
For Cc1ccc(C2C(C=C3C(=O)NC(=O)NC3=O)=C(c3cccs3)Oc3ccccc32)cc1 (stereo unspecified) the results were Sa growth 42C 71 and S aureus helic 19.
Screening N#CC(C#N)=Cc1ccc(F)cc1F returned Sa growth 42C 87.
For Cc1ccc2c(c1)C1CN(C)CCC1N2Sc1ccc(Cl)cc1 (stereo unspecified) the results were Sa growth 42C -1.3* and S aureus helic -5.
CC(C)Nc1ccc(Nc2ccccc2)cc1 was read as Sa growth 42C 4.5* and S aureus helic 19.
For CC(=O)Nc1ccc(-c2ccccc2)cc1 the results were Sa growth 42C 104.
